Test results: the supplement of paper PMC10849652
Targets with a hit are over-represented here; the source holds about 8,800 in all. About 0.5% of all pairs of compound and target were hits.

How the values were obtained:
Test in all cases: log2 fold change, soluble protein after heating vs DMSO (PISA); higher = thermal stabilisation; K562 lysate, 10 uM; active = over 0.2 and 3.5 SD of the protein, either way, in both replicates (recomputed)
[1] = compound: C=CC(=O)N1CCC[C@@H](n2nc(-c3ccc(Oc4ccccc4)cc3)c3c(N)ncnc32)C1 [ibrutinib]
Summary of the method: (§1)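 K562 pellets were dounce-homogenised in PBS pH 7.4 with 1 mM MgCl2, and the crude extract at 1 mg/mL protein was treated with 10 μM compound for 30 min. Aliquots were heated for 3 min across 48°C-58°C, pooled, and brought to 0.5% NP-40 at 4°C; soluble protein was the supernatant after 21,000xg for 90 min. Soluble protein was quantified by TMTpro 16plex LC-MS/MS with channel sums equalised, and reported as log2 fold change in thermal stability against DMSO controls, with values from duplicates.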

[2] = compound: CC(=O)c1cnc2ccc(-c3cc(Cl)c(O)c(Cl)c3)nc2c1N[C@H]1CC[C@H](CN(C)C)CC1
Summary of the method: as §1

[3] = compound: CC(C)(C)Cn1c(N)nc2ccc(-c3[nH]c(C(C)(C)C)nc3-c3ccc(F)cc3)nc21 [ralimetinib]
Summary of the method: as §1

[4] = compound: CC(C)(O)CC(=O)NCCn1ccc2ncnc(Nc3ccc(Oc4cccc(C(F)(F)F)c4)c(Cl)c3)c21
Summary of the method: as §1

[5] = compound: CC(C)C1=C2N=C(C=C(N2N=C1)NCC3=CC=CC=C3)NCCCCCCN
Summary of the method: as §1

[6] = compound: CC1=C(C(CC(=O)N1)C2=CC=C(C=C2)C(F)(F)F)C(=O)NC3=C(C=C4C(=C3)C=NN4)F
Summary of the method: as §1

[7] = compound: CC1=C(C2=C(C=C1)C(=O)C3=CC=CC=C3N2CCCN)C
Summary of the method: as §1

[8] = compound: CC1=C(C=C(C=C1)NC(=O)C2=CC(=CC=C2)C(C)(C)C#N)NC3=CC4=C(C=C3)N=CN(C4=O)C
Summary of the method: as §1

[9] = compound: CC1=C(C=C(C=C1)NC(=O)C2=CC(=CC=C2)N(C)C)NC(=O)C3=CC=C(C=C3)O
Summary of the method: as §1

[10] = compound: CC1=CC=C(C=C1)SC2=C3C=C(SC3=CN=C2)C(=O)N
Summary of the method: as §1

Measured: log2 fold change

MRPL12 (UniProt P52815)
inactive: [1] 0.082 | [2] -0.05 | [3] 0.006 | [4] -0.013 | [5] -0.029 | [6] -0.042 | [7] 0 | [8] 0.026 | [9] 0.012 | [10] 0.076

MPI (UniProt P34949)
inactive: [1] 0.029 | [2] 0.031 | [3] -0.06 | [4] 0.009 | [5] -0.039 | [6] -0.004 | [7] -0.051 | [8] 0.055 | [9] -0.012 | [10] -0.013

MOSPD2 (UniProt Q8NHP6)
Sequence of UniProt Q8NHP6 (Q8NHP6 whole entry, looked up): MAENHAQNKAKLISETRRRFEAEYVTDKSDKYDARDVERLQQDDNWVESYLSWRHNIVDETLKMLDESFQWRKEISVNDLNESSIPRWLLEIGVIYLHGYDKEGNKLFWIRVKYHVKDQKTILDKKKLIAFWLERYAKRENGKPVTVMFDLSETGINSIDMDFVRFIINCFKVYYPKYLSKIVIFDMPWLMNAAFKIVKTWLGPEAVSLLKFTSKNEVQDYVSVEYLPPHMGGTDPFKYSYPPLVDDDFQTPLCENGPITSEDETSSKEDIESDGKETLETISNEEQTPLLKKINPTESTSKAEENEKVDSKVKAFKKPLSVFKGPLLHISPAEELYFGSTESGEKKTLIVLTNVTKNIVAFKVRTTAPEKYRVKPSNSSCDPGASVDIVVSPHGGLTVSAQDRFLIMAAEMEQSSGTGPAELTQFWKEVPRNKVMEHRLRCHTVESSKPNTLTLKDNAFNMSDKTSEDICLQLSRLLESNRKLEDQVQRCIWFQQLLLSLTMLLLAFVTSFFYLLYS
inactive: [1] -0.023 | [2] 0.019 | [3] 0.023 | [4] 0.067 | [5] 0.028 | [6] -0.049 | [7] 0.009 | [8] -0.037 | [9] -0.012 | [10] 0.017

KLC2 (UniProt Q9H0B6)
inactive: [1] 0.021 | [2] 0.01 | [3] 0.003 | [4] 0.008 | [5] -0.001 | [6] -0.045 | [7] -0.036 | [8] 0.012 | [9] 0.016 | [10] -0.012

KPNA4 (UniProt O00629)
Sequence of UniProt O00629 (O00629 whole entry, looked up): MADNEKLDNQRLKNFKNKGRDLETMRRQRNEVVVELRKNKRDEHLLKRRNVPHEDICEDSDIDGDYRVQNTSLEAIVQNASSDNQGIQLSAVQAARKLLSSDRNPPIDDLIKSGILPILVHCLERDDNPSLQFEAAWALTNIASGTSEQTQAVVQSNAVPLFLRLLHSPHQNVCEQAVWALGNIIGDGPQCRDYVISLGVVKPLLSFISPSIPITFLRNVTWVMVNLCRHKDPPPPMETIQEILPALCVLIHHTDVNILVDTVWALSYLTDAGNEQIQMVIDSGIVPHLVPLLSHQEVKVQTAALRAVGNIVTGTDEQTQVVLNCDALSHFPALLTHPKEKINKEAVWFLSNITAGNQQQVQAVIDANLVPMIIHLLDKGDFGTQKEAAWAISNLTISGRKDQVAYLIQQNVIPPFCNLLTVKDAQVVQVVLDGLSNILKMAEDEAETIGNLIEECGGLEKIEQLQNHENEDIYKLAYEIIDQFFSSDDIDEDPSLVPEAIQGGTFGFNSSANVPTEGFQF
inactive: [1] -0.037 | [2] -0.047 | [3] -0.024 | [4] 0.002 | [5] 0.019 | [6] 0.003 | [7] 0.019 | [8] 0.019 | [9] 0 | [10] -0.018

MGST1 (UniProt P10620)
Sequence of UniProt P10620 (P10620 whole entry, looked up): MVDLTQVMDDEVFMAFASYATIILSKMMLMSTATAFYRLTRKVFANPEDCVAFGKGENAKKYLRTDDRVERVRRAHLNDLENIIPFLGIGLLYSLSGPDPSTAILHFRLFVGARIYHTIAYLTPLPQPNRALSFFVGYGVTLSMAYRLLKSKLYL
inactive: [1] 0.052 | [2] 0.039 | [3] 0.054 | [4] -0.047 | [5] -0.002 | [6] 0.002 | [7] -0.078 | [8] -0.01 | [9] 0.014 | [10] 0.05

MAP4 isoform 5 (UniProt P27816)
inactive: [1] 0.172 | [2] 0.027 | [3] -0.1 | [4] -0.166 | [5] 0.03 | [6] 0.048 | [7] 0.019 | [8] 0.012 | [9] 0.082 | [10] 0.047

MAD2L1BP isoform 3 (UniProt Q15013)
Sequence of UniProt Q15013 (Q15013 whole entry, looked up): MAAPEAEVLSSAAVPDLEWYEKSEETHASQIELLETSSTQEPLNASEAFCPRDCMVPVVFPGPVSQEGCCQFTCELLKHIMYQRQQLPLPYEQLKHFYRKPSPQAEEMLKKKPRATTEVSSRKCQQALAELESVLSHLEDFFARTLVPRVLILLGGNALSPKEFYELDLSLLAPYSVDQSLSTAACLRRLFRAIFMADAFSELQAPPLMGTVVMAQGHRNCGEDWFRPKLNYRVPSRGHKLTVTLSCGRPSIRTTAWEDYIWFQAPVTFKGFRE
inactive: [1] -0.016 | [2] -0.099 | [3] 0.038 | [4] 0.015 | [5] -0.037 | [6] 0.107 | [7] -0.054 | [8] 0.005 | [9] -0.011 | [10] -0.05

MAP4 (UniProt P27816)
inactive: [1] 0.002 | [2] -0.005 | [3] -0.016 | [4] -0.002 | [5] 0.016 | [6] -0.023 | [7] -0.016 | [8] 0.006 | [9] -0.001 | [10] -0.008

MRPL28 (UniProt Q13084)
inactive: [1] 0.151 | [2] 0.04 | [3] 0.027 | [4] -0.005 | [5] 0.012 | [6] -0.112 | [7] -0.017 | [8] 0.057 | [9] -0.012 | [10] 0.023

MARK2 (UniProt E9PC69)
inactive: [1] 0.139 | [2] -0.053 | [3] 0.014 | [4] -0.004 | [5] 0.015 | [6] -0.012 | [7] -0.063 | [8] 0.024 | [9] 0.045 | [10] 0.012

KRIT1 (UniProt O00522)
inactive: [1] 0.089 | [2] -0.047 | [3] 0.001 | [4] -0.02 | [5] 0.045 | [6] -0.041 | [7] -0.075 | [8] 0.045 | [9] -0.011 | [10] -0.095

LDAH isoform 2 (UniProt Q9H6V9)
Sequence of UniProt Q9H6V9 (Q9H6V9 whole entry, looked up): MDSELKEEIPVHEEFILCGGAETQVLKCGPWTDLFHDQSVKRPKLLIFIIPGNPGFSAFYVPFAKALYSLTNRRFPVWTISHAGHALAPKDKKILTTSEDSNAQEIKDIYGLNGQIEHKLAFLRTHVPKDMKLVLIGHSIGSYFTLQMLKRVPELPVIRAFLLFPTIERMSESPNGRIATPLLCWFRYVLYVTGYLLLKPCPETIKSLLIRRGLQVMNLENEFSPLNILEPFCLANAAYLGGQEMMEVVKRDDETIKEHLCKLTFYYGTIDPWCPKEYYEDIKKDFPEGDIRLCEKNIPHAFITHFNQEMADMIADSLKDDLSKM
inactive: [1] 0.015 | [2] 0.021 | [3] 0.029 | [4] 0.097 | [5] -0.018 | [6] 0.006 | [7] 0.029 | [8] 0.007 | [9] 0 | [10] 0.014

KIF14 (UniProt Q15058)
inactive: [1] 0.086 | [2] 0.024 | [3] 0.002 | [4] 0.003 | [5] 0.017 | [6] 0.002 | [7] -0.011 | [8] 0.007 | [9] 0.041 | [10] -0.012

MACO1 (UniProt Q8N5G2)
inactive: [1] 0 | [2] 0.043 | [3] -0.003 | [4] -0.04 | [5] 0.01 | [6] 0.018 | [7] -0.043 | [8] -0.023 | [9] -0.002 | [10] 0.095

LTN1 isoform 3 (UniProt O94822)
inactive: [1] -0.036 | [2] 0.018 | [3] 0.016 | [4] -0.066 | [5] 0.079 | [6] 0.001 | [7] -0.009 | [8] -0.018 | [9] 0.075 | [10] 0.019

MED14 (UniProt O60244)
inactive: [1] 0.002 | [2] -0.013 | [3] 0.017 | [4] -0.022 | [5] 0.01 | [6] 0.021 | [7] -0.029 | [8] -0.019 | [9] 0.013 | [10] 0.018

LYAR (UniProt Q9NX58)
Sequence of UniProt Q9NX58 (Q9NX58 whole entry, looked up): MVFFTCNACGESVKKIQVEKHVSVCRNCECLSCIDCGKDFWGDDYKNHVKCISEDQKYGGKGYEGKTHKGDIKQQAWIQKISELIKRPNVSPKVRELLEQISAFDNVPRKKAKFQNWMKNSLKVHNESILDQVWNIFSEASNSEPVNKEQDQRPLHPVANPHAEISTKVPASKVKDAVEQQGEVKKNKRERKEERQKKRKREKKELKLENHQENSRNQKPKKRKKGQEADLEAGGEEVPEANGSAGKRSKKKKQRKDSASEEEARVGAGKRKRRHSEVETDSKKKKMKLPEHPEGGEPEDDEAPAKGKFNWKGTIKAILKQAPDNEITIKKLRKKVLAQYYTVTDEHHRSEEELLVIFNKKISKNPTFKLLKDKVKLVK
inactive: [1] -0.009 | [2] -0.035 | [3] -0.011 | [4] 0.016 | [5] 0.004 | [6] 0.03 | [7] -0.012 | [8] 0.016 | [9] 0.015 | [10] 0.038

MARK1 (UniProt Q9P0L2)
Sequence of UniProt Q9P0L2 (Q9P0L2 whole entry, looked up): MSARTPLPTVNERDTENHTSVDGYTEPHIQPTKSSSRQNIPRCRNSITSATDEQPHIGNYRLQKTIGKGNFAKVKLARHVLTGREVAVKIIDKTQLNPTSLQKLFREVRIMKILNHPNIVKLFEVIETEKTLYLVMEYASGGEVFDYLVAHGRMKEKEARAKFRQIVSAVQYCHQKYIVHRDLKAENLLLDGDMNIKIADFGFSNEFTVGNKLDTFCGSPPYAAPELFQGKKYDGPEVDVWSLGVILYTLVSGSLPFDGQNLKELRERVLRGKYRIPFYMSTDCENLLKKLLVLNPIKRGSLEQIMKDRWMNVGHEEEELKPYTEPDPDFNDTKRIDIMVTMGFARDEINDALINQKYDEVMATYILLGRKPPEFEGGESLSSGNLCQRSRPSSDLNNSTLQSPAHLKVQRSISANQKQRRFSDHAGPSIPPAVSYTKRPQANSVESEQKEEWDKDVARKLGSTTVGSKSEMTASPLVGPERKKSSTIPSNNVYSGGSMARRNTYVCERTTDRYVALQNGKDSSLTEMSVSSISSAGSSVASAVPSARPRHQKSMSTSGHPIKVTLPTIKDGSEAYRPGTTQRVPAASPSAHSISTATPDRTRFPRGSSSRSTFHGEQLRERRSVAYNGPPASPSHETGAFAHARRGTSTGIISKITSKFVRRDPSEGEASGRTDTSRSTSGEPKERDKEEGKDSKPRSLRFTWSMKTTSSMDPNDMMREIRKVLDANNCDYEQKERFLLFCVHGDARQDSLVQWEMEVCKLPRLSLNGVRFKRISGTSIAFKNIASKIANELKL
inactive: [1] -0.006 | [2] -0.054 | [3] 0.078 | [4] 0.046 | [5] 0.021 | [6] 0.011 | [7] 0.021 | [8] 0.07 | [9] 0.04 | [10] 0.007

MED10 (UniProt Q9BTT4)
inactive: [1] -0.029 | [2] -0.087 | [3] -0.015 | [4] -0.055 | [5] -0.019 | [6] -0.013 | [7] -0.025 | [8] 0.02 | [9] 0.074 | [10] 0.074

MORC3 (UniProt Q14149)
Sequence of UniProt Q14149 (Q14149 whole entry, looked up): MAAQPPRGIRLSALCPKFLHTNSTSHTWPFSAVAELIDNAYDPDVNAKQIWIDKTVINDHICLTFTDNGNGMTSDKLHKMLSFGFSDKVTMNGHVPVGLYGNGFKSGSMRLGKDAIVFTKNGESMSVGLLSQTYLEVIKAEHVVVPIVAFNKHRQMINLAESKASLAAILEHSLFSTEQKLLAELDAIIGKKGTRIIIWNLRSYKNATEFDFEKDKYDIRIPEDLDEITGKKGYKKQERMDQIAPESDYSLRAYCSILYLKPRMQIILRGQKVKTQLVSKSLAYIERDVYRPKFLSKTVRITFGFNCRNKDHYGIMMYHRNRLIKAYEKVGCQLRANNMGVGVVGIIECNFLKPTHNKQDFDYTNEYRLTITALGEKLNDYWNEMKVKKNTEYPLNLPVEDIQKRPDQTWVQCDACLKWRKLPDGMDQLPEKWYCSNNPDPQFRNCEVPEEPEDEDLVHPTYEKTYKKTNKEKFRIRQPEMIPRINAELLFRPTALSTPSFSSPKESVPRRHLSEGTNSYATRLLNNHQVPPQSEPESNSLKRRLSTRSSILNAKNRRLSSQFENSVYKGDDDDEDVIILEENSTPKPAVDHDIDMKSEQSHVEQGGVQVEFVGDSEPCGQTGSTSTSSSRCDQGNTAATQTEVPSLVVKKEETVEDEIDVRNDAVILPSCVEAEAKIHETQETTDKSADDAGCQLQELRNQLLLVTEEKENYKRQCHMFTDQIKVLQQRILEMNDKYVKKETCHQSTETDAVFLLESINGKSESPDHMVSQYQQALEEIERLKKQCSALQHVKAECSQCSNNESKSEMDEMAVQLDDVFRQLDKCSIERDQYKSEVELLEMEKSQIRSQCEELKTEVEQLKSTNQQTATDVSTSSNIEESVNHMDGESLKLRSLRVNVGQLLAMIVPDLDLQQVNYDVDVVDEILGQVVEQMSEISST
inactive: [1] 0.004 | [2] -0.023 | [3] 0.021 | [4] 0.013 | [5] -0.007 | [6] 0.007 | [7] -0.032 | [8] -0.021 | [9] 0.021 | [10] -0.027

MAP2K3 isoform 3 (UniProt P46734)
inactive: [1] -0.041 | [2] 0.095 | [3] 0.012 | [4] -0.008 | [5] -0.15 | [6] 0.019 | [7] -0.095 | [8] 0.021 | [9] 0.123 | [10] 0.114

LAMP1 (UniProt P11279)
inactive: [1] 0.034 | [2] -0.031 | [3] -0.003 | [4] -0.11 | [5] 0.008 | [6] 0.01 | [7] 0.003 | [8] 0.022 | [9] -0.04 | [10] -0.032

MAPK6 (UniProt Q16659)
inactive: [1] 0.07 | [2] 0.025 | [3] 0.004 | [4] -0.05 | [5] 0.012 | [6] 0 | [7] 0 | [8] -0.006 | [9] 0.029 | [10] 0.021

MLXIP (UniProt Q9HAP2)
inactive: [1] 0.045 | [2] 0.007 | [3] -0.006 | [4] -0.035 | [5] 0.028 | [6] -0.033 | [7] -0.015 | [8] -0.015 | [9] -0.011 | [10] -0.015

MLLT11 (UniProt Q13015)
Sequence of UniProt Q13015 (Q13015 whole entry, looked up): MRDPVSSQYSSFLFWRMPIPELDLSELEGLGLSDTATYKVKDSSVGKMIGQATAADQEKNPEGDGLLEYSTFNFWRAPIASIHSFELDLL
inactive: [1] -0.057 | [2] 0.077 | [3] 0.032 | [4] -0.116 | [5] 0.164 | [6] 0.174 | [7] -0.037 | [8] 0.326 | [9] -0.008 | [10] 0.055

LARP4B (UniProt Q92615)
inactive: [1] 0 | [2] 0.005 | [3] 0.055 | [4] 0.069 | [5] -0.02 | [6] -0.006 | [7] 0.03 | [8] -0.094 | [9] 0.037 | [10] 0.014

MED13L (UniProt Q71F56)
inactive: [1] 0.047 | [2] -0.036 | [3] 0.014 | [4] -0.016 | [5] 0.005 | [6] -0.027 | [7] -0.036 | [8] 0.007 | [9] 0.015 | [10] -0.035

MED16 (UniProt Q9Y2X0)
Sequence of UniProt Q9Y2X0 (Q9Y2X0 whole entry, looked up): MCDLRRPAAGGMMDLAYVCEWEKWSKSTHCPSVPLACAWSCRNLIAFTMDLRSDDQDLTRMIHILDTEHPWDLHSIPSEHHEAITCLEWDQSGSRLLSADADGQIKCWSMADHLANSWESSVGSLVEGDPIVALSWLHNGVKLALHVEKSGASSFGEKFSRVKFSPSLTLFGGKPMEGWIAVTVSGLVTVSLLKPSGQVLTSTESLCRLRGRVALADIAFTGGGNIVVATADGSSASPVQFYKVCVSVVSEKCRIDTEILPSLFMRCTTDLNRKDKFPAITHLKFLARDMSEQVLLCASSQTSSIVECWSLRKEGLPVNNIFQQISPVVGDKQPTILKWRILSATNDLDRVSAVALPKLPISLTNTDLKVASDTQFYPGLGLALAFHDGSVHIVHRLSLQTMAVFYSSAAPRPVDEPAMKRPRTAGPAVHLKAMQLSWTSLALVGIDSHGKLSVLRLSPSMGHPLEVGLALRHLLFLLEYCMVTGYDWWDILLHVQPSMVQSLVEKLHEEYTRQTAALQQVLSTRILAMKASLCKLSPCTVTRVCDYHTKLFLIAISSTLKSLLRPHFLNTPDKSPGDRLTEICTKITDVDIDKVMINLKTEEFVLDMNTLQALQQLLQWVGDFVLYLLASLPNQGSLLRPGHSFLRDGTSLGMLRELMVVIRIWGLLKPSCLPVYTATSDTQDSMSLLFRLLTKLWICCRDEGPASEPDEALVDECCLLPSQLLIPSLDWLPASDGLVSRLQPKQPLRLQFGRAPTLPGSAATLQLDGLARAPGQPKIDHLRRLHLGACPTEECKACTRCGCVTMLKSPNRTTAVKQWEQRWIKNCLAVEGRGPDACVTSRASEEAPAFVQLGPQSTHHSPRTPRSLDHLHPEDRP
inactive: [1] -0.113 | [2] -0.012 | [3] 0.057 | [4] 0.046 | [5] -0.014 | [6] 0.021 | [7] -0.01 | [8] -0.038 | [9] -0.018 | [10] 0.005
